Assay outcomes as filed in PubChem BioAssay.
A selection: hits, their analogues and other compounds. The true share with any hit is near 14%.
Pf growth 48h: inhibits P. falciparum growth in the first generation, 48 h; P. falciparum luciferase growth in erythrocytes, 48 h; Potency, µM (doses to about 28.7 µM), for inactives: at the highest dose activity change, negative = inhibition, hits mostly inhibitors; 310,000 tested, 5.9% active; note: potency is the fitted concentration of half-maximal effect
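Growth was read as firefly luciferase luminescence after a 48 h, 37 C, 5% CO2 exposure of compounds to reporter-bearing P. falciparum cultures (0.1% parasitemia, 2% hematocrit final) in Albumax-supplemented RPMI 1640.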
LASV entry inh: inhibitors of Lassa virus binding or cell entry. Potency, µM (series often up to 37.9 µM), without a hit: at the top dose activity change, negative = inhibition, actives largely listed as inhibitors. Lassa virus pseudotype entry inhibition, cell reporter. 300,000 tested, 1.2% active; calls by dose curve; tested in HEK293 cells; note: potency is the fitted concentration of half-maximal effect; nearly all actives have a fitted effect of over 50% in size
Pf growth 96h: inhibits malaria parasite growth, 96 h; 320,000 tested, 6.9% active; P. falciparum luciferase reporter growth, 96 h; Potency, µM (highest dose often 28.7 µM), without a hit: at the highest dose activity change, negative = inhibition, most hits filed as inhibitors; note: potency is the fitted concentration of half-maximal effect
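Plates of compound plus infected erythrocytes (2% hematocrit, 0.05% parasitemia final) incubate 96 hours, 37 C, 5% CO2. Detection reagent added; reduced luminescence from the parasites' luciferase reporter flags inhibition.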
Marburg entry inh: Marburg virus entry inhibition. Potency, µM (series often up to 37.8 µM), without a hit: at the top dose activity change, negative = inhibition, actives largely listed as inhibitors. 300,000 tested, 1.8% active. Marburg virus pseudotyped entry inhibition, cell reporter; calls by dose curve; tested in HEK293 cells; note: potency is the fitted concentration of half-maximal effect
HCV inh: blocks hepatitis C virus. Potency, µM (titrated, usually from 41.8 µM), without a hit: at the highest dose activity change, negative = inhibition, actives largely listed as inhibitors. Huh7.5.1 HCVcc-Cre infection, luciferase reporter, 44 h. 340,000 tested, 3.4% active; note: potency is the fitted concentration of half-maximal effect
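Whole-lifecycle infectious HCVcc-Cre system; cells 1,000/well, compound then virus (~0.5 moi) added 4 h after plating, 44 h culture. Luciferase read 15 sec following 15 min substrate incubation, room temp.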
HCMV antiviral: human cytomegalovirus inhibition; HFF cells, HCMV-luciferase reporter, 72 h; hits give low values; AID 1259415; 410,000 tested, 4.5% active; activity change, negative = inhibition, % at 57.5 µM; in the data active = activity change below about -60%; inconclusive = no clear call, values can overlap the other calls; inactive = above about -39%
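Luciferase read-out from HCMV-luciferase-infected HFFs (MOI 1 PFU/cell) 72 h post infection at 37C; compounds added after 16 h cell attachment; activity normalized between buffer-only basal and Salinomycin (10uM) inhibitor controls.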
Numbers without * were called inactive; ? = inconclusive; . = no result shown; [ ] = dose if it differs, or a comment. Unless noted, calls come from the whole dose curve; as a rule, active = well fitted inhibition curve with a large enough effect; inconclusive = small, poorly fitted or top-dose-only effect, or another doubt; inactive = no such curve, though single readings can be large or run the other way. % is set by controls: 0 for no effect and ±100 for the full control effect.

SMILES | Pf growth 48h | LASV entry inh | Pf growth 96h | Marburg entry inh | HCV inh | HCMV antiviral
O=C(Cn1cnc2ccccc21)NC(c1ccccc1)c1ccccc1 | 4.1µM* | 0% | 3.7µM* | -2% | -18% | -20
O=C(CSc1nnc(NC(=O)C2CC2)s1)Nc1ccccc1Cl | 15% | . | 15% | ? | 24% | -63*
CN1CCN(c2ccc(Nc3cc4c(cn3)cc(-c3cccc(F)c3)n4C)cc2)CC1 | . | . | . | . | . | -21
Cc1cnc(C(=O)OCC(=O)c2c[nH]c3ccccc23)cn1 | 13µM* | 2% | ? | -7% | -2% | 27
CCS(=O)(=O)N1CCCC(C(=O)NCCc2ccc(OC)c(OC)c2)C1 (stereo not drawn) | -4% | 1% | 0% | 2% | 18% | -5
CC(Oc1cc2oc(=O)cc(-c3ccccc3)c2cc1Cl)C(=O)NCC1CCC(C(=O)O)CC1 (stereo not drawn) | -5% | . | ? | . | -10% | 9
CCOC(=O)N1CCN(c2c(-c3ccccc3)c3cc(Cl)ccc3[nH]c2=O)CC1 | 58% | ? | 31% | 3% | -7% | -23
CCCC(c1nnnn1Cc1ccc(OC)cc1)N1CCN(c2ccccc2)CC1 (stereo not drawn) | 13µM* | -24% | -26% | -5% | -18% | 4
CC1CCCCC12NC(=O)N(CC(=O)NCc1ccc3c(c1)OCO3)C2=O (stereo not drawn) | ? | 6% | 17% | 0%[46.1 µM] | 12% | -80*
COc1cc(OC)c2c(-c3ccccc3)cc(=O)oc2c1C(CC(=O)N1CCOCC1)c1ccc(N(C)C)cc1 (stereo not drawn) | 7.4µM* | . | ? | . | -17% | 7
O=C(O)CN1C(=O)c2ccc(Oc3ccc4c(c3)C(=O)N(CC(=O)O)C4=O)cc2C1=O | 2.1µM* | . | 50% | . | 22% | -30
O=C(CCCc1ccccc1)Nc1ccnn1C1CCN(Cc2ccc(CO)o2)CC1 | -18% | 6% | 55% | ? | 5% | 7
O=C(CCCn1c(=O)c2cccn2c2ccc(F)cc21)NCCc1ccccc1 | . | -23%[46.1 µM] | . | . | . | ?
CC(Sc1nnnn1-c1ccccc1)C(=O)Nc1ccc(N2CCN(C)CC2)cc1 (stereo not drawn) | -2% | 25%[46.1 µM] | 22% | 9%[46.1 µM] | 7% | -11
COc1ccccc1C(=O)N(Cc1nc(-c2ccc(Cl)cc2)no1)C(C)C | . | . | 5% | . | 11µM* | -18
O=C(Cn1ncc(Cl)c(Cl)c1=O)N1CCN(Cc2ccccc2)CC1 | ? | . | ? | . | 3.5µM* | -83*
Cc1[nH]c2ccc(Br)cc2c(=S)c1C/C=C/Cl | ? | . | 8.3µM* | . | -14% | 6
Cc1ccccc1-c1cc(C(=O)N/N=C/c2cccnc2)c2ccccc2n1 | 10µM* | -2%[46.1 µM] | -15% | -9%[46.1 µM] | -15% | -28
COc1ccccc1CNC(=O)C1CCCN1S(=O)(=O)c1ccc2c(c1)C(C)(C)C(=O)N2C (stereo not drawn) | . | . | . | . | . | -6
Cc1nnc(N2CCC(C(=O)NCCc3ccccc3Cl)CC2)c2nn(-c3ccccc3)c(C)c12 | . | -13%[46.1 µM] | . | . | . | -91*
CNC(=O)c1ccc(NC(=O)C2CCN(S(=O)(=O)c3cccc(C(F)(F)F)c3)CC2)cc1 | 13µM* | . | ? | . | 2% | 0
COc1ccc(-c2cc(=O)oc3cc(OCC(C)=O)ccc23)cc1 | -2% | ? | 9% | ? | ? | 14
Cc1cccc(C)c1NC(=O)C(c1ccncc1)n1c(=O)c(-c2cc3ccccc3[nH]2)nc2ccccc21 (stereo not drawn) | . | . | . | . | . | 56
CCN(CC(O)COc1ccc(OCC(O)CN(CC)C2CCCCC2)cc1)C1CCCCC1 (stereo not drawn) | . | ? | . | ? | 5µM* | -22
Cc1ccccc1-c1cc(C(=O)NCc2cccc(C(F)(F)F)c2)n(CC2CC(c3cccnc3)=NO2)n1 (stereo not drawn) | . | . | . | . | 8.9µM* | -13
SMILES | Pf growth 48h | LASV entry inh | Pf growth 96h | Marburg entry inh | HCV inh | HCMV antiviral
COc1cccc(N2CCN(C3=NS(=O)(=O)C(c4ccc(C)cc4)=C3C)CC2)c1 | . | 29%[46.1 µM] | . | ? | . | 0
CS(=O)(=O)c1ccc([C@@H](O)[C@@H](CF)NC(=O)C(Cl)Cl)cc1 | 12µM* | . | 3.3µM* | . | ? | 22
CC(=O)Nc1ccc(S(=O)(=O)Oc2ccc(N3C(=O)C4CCCCC4C3=O)cc2)cc1 (stereo not drawn) | -1% | -2% | 39% | -1% | -25% | -39
CCCCNC(=O)CCn1nc(-c2ccc(C)cc2)c2ccccc2c1=O | -15%[0.00184 µM] | . | -19% | . | -17% | -72*
Cc1nc(-c2ccc(C)c(S(=O)(=O)N3CCC(C(=O)Nc4ccc(Cl)cc4)CC3)c2)no1 | . | ? | . | . | . | -75*
Cc1cc(OCC(=O)Nc2sc3c(c2C#N)CC(C)(C)NC3(C)C)c(C(C)C)cc1Cl | 13µM* | . | 7.4µM* | . | 3.2µM* | -21
O=C(NCCC1=CCCCC1)c1ccc(F)c(S(=O)(=O)N2CCOCC2)c1 | ? | 0% | 9.3µM* | -8% | -18% | 0
O=C(Nc1ccc(Br)cc1)c1cc([N+](=O)[O-])cc([N+](=O)[O-])c1 | 2.6µM* | ? | 5% | ? | ? | ?
O=C(Nc1ccc(Cl)cc1C(=O)Nc1ccncc1)c1ccco1 | ? | -13% | . | ? | 11µM* | 23
O=S(=O)(Nc1ccccc1-c1ccccc1)c1ccccc1 | . | -4%[46.1 µM] | . | ? | ? | -24
CCc1nn2c(=O)cc(COC(=O)c3ccco3)nc2s1 | . | ? | . | . | . | -9
N#Cc1ccccc1/C=N/Nc1nc(-c2ccccc2)c2cc(Cl)ccc2n1 | 13% | 18% | 49% | ? | ? | ?
COc1ccc(CCNC(=O)C(=O)NCC2CCCN2S(=O)(=O)c2cc(C)ccc2C)cc1 (stereo not drawn) | ? | 11µM* | ? | ? | ? | -7
O=C(Nc1nnc(-c2ccc(F)cc2)o1)c1cccc([N+](=O)[O-])c1 | -27% | -25% | ? | ? | 13µM* | -98*
COc1ccc(N(CC(=O)Nc2ccccc2F)S(=O)(=O)c2ccc(C)c([N+](=O)[O-])c2)cc1 | -17% | ? | 10%[5.75 µM] | ? | ? | ?
O=C(NNc1ncccc1Cl)c1c(Cl)cccc1Cl | -8% | 7% | ? | 0% | 16% | -67*
COc1cc(C(=O)N/N=C(\C)Cc2ccccc2)cc(OC)c1OC | 12% | ? | -6% | ? | ? | -91*
COc1ccc(C2C(C(C)=O)=C(C)N=c3s/c(=C/c4ccc5c(c4)OCO5)c(=O)n32)cc1 (stereo not drawn) | 13µM* | . | ? | . | 8% | .
CCOc1ccc(NC(=O)CSc2ncc3c(n2)-c2ccc(Cl)cc2N(Cc2ccccc2)S3(=O)=O)cc1 | . | 18%[46.1 µM] | . | . | . | 17
